About 14,000 (4.5%) of roughly 310,000 compounds showed an effect of 50% or more. The effect is printed as a negative number. The sample as a whole holds a higher share of strong results than the screen did.
These compounds were tested against human ether-à-go-go-related gene (hERG) potassium channel (human, UniProt Q12809) (assay: primary screen, population patch clamp on CHO cells stably expressing hERG; higher = less effect of the substance).
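Further: peak tail current of the secondary pulse compared with the same well before compound.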

Chain of human ether-à-go-go-related gene (hERG) potassium channel (Q12809 whole entry, looked up): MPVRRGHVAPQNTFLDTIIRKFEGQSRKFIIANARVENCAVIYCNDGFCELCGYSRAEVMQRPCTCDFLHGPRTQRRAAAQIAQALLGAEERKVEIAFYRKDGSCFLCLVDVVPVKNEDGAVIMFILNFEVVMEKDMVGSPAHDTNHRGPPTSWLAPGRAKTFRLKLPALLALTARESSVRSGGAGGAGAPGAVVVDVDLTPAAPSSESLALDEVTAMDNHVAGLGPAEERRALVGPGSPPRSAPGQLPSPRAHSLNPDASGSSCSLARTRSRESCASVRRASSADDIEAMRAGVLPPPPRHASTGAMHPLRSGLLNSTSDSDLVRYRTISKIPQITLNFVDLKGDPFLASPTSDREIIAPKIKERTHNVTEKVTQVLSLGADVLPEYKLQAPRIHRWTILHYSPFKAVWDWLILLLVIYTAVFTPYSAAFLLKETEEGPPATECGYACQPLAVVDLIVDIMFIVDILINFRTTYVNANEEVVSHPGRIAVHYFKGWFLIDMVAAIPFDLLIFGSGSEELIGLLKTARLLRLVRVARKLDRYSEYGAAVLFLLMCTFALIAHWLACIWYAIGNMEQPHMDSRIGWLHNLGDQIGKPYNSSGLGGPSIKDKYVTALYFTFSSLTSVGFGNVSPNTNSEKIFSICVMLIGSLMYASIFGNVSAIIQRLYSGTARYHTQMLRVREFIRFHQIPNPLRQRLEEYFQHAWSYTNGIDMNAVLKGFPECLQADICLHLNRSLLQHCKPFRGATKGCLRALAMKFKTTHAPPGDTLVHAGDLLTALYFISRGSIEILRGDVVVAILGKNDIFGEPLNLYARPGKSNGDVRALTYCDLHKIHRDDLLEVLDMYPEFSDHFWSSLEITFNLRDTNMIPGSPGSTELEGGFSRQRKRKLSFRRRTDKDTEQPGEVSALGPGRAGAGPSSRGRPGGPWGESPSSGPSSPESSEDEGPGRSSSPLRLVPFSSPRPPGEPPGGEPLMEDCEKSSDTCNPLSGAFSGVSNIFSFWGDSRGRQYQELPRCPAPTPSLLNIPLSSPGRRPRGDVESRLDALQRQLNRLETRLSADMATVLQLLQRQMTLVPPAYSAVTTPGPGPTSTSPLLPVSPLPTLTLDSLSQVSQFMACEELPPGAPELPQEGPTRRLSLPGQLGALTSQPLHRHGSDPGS

| SMILES | hERG current change (%, negative = inhibition) at 10uM |
| --- | --- |
| COc1ccc([N+](=O)[O-])cc1N(CC(O)CN(CC(C)C)CC(C)C)S(=O)(=O)c1ccc(C)cc1.Cl (stereo not shown) | -13.7% |
| CCC(C)(C)c1ccc(OCC(=O)N(C)C)c(C(C)(C)CC)c1 | -4.24% |
| CCN1CCN(c2cc(C)c3cc(NC(=O)c4cncc(Br)c4)ccc3n2)CC1 | -51.8% |
| COc1ccc(CCC(=O)NCCOc2ccc(C)cc2)cc1 | 2.1% |
| CC(C)NC(=O)c1sc(=S)n2c1[nH]c(=O)c1ccc(C(=O)NCCc3ccc(Cl)cc3)cc12 | 14.1% |
| Cc1ccc(S(=O)(=O)N2CCN(S(=O)(=O)c3ccc(C)cc3)C2)cc1 | -24.9% |
| COc1cccc(C(=O)C2CCCN(CC3=Cc4cc(OC)ccc4OC3)C2)c1 (stereo not shown) | -56.6% |
| O=C(O)CCC(=O)N1CCN(c2ccccn2)CC1 | 9.16% |
| Cc1cnc(C)c(N2CCN(Cc3cn(C)nc3-c3cccc(Cl)c3)CC2)n1 | -49.6% |
| c1ccc(-c2nn3c(Cn4nnc5ccccc54)nnc3s2)nc1 | -14.4% |
| Cc1ccc(C(C)C)c(OCC(=O)Nc2ccc(Cl)cn2)c1 | -8.82% |
| Cc1ccccc1C(=O)c1cccn1CC(=O)NCCCN1CCCCC1 | -41.9% |
| O=C1c2cccc3cccc(c23)C(=O)N1CCN1CCN(C(=S)Nc2ccc(Cl)cc2)CC1 | 16.4% |
| O=C(c1ccc2c(c1)N(Cc1ccc(F)cc1)CCS2)N1CCOCC1 | -23.3% |
| O=C(N/N=C/c1c[nH]c2ccc(Br)cc12)C1CC1 | 4.6% |
| O=C(O)Cn1c2c(c3ccccc31)CCCC2 | 7.39% |
| COc1ccc(C(=O)Nc2nnc(S(=O)(=O)N3CCOCC3)s2)cc1 | -3.02% |
| CC(=O)Nc1ccc(S(=O)(=O)N2CCN(S(=O)(=O)N3CCCCCC3)CC2)cc1 | 8.41% |
| CN(C)C(=O)NC(O)C(Cl)Cl (stereo not shown) | -2% |
| CCN(CC)CCn1c(NS(=O)(=O)c2ccc(C)cc2)nc2ccccc21 | -51% |
| COc1cccc(CNC(=O)CCC2CCCN(C(=O)c3ccccc3N(C)C)C2)c1 (stereo not shown) | 0.174% |
| O=C(CN1C(=O)c2cccc3cccc1c23)Nc1ccc(S(=O)(=O)N2CCOCC2)cc1 | -9.06% |

| SMILES | hERG current change (%, negative = inhibition) at 10uM |
| --- | --- |
| COc1ccc(NC(=O)c2sc3nc(C)nc(N4CCN(c5ccccn5)CC4)c3c2C)cc1Cl | -3.04% |
| Cc1cccc2c(C(=O)O)c3cccc(C)c3nc12 | 1.39% |
| COc1ccc(C(=O)Nc2ccc(S(=O)(=O)Nc3nccnc3OC)cc2)cc1 | 8.73% |
| O=C(Cn1nc(CNc2ccc(Cl)cc2)[n+]2c1CCCCC2)c1ccccc1.[Br-] | 9.17% |
| COc1ccc(NS(=O)(=O)c2cccc(C(=O)NNC(=O)CNC(=O)c3ccc(C)cc3)c2)cc1 | -2.64% |
| CN(c1ccccc1)S(=O)(=O)c1cccc(NC(=O)CN2CCCc3ccccc32)c1 | -2.81% |
| Cc1ccc(NC(=O)CCN2CCc3ccccc3C2)cc1.Cl | -60.8% |
| COc1ccc(NC(=O)Nc2nnc(C(C)(C)C)s2)cc1 | -18.8% |
| CN(C(=O)c1ccccc1C(=O)OCC(=O)Nc1ccc(OC(F)F)cc1)c1ccccc1 | -54% |
| COc1cc(/C(C)=N/NC(=O)CN2CCN(S(=O)(=O)c3ccc(C)cc3)CC2)ccc1O | -11.6% |
| Cc1ccc(CN2CCC(n3nccc3NC(=O)c3ccccc3C)CC2)o1 | -25.9% |
| Cc1ccc(-c2noc(CCC(=O)NCCN3CCN(Cc4ccccc4)CC3)n2)cc1 | -49% |
| CCOC(=O)C1CCN(c2nc3ccccc3nc2C(C#N)C(=O)OC(C)COC)CC1 (stereo not shown) | -13.9% |
| COc1ccc(C(=O)NCC(=O)N/N=C/C(C)=C/c2ccccc2)cc1OC | -1.63% |
| O=C(c1cc2ccccc2oc1=O)N1CCN(Cc2ccc3c(c2)OCO3)CC1 | -53.7% |
| CCCn1c(NCc2ccc(C)o2)nc2ccccc21 | -24.1% |
| COc1ccc(CNCCC(c2ccccc2)C2CCOC(C)(C)C2)cc1 (stereo not shown) | -52.1% |
| COc1ccccc1-n1c(SCC(=O)NC2CCS(=O)(=O)C2)nc2ccccc2c1=O (stereo not shown) | -3.39% |
| CC(=O)Nc1ccc(C(=O)CS(=O)(=O)c2ccc(C)cc2)cc1 | -11.5% |
| CCOC(=O)N1CCC(Nc2c(OCC)c(=O)c2=O)CC1 | 3.96% |
| Cc1nc(-c2ccccc2)sc1C1(C)CC(c2ccc(C#N)cc2)=NO1 (stereo not shown) | -3.07% |

Source: publication PMC4336329 (PLoS ONE, 2015)
